BJeLR viab HTS = BJeLR cell viability reduction. AID 2275. hit rate 0.64% among 30,000. viability loss activity score, % (no concentration beside the values). BJeLR fibroblasts viability, CellTiterGlo ATP luminescence, 48 h; HRASV12, hTERT and SV40 LT/ST transformed; in the data active = viability loss activity score above about 50%; inconclusive = no clear call, values can overlap the other calls; inactive = below about 35%;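 also: higher score means fewer live cells and less ATP luminescence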
Hedgehog inh = Sonic Hedgehog pathway inhibition | inhibition, % (test concentration not listed) | hit rate 2.1% among 22,000 | AID 2313 | Shh-LIGHT2 Gli-luciferase reporter, 30 h;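 active = mean inhibition across valid replicates above about 65%, limit read from the data; inconclusive = mean under the limit, yet half or more replicates past it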;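 also: pathway switched on by Shh-conditioned medium diluted 1 in 25 in low serum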
MITF inh = MITF inhibition | TRPM1 promoter luciferase, luminescence, 24 h | inhibition, % (no concentration beside the values) | hit rate 0.28% among 37,000; in the data active = inhibition above about 85%; inconclusive = no clear call, values can overlap the other calls; inactive = below about 68%;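 also: human melanocyte line stably carrying TRPM1 promoter luciferase reporter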
Hits are given with their value; – = inactive; ? = inconclusive; · = no result given. This excerpt belongs to a sample that is enriched for hits.

SMILES	BJeLR viab HTS	Hedgehog inh	MITF inh
COc1cc2c(cc1OC)[C@@H]1C(=O)c3ccc4c(c3O[C@@H]1CO2)CCC(C)(C)O4	–	94	?
N#Cc1ccc(CSc2nc(-c3cccs3)c3c(c2C(=O)O)CCCC3)cc1	–	?	–
CC(=O)OC1C(C)OC(OC2C(CO)OC(OC(=O)[C@]34CCC(C)(C)CC3C3=CCC5[C@@]6(C)CC[C@H](OC7OC(CO)C(OC8OC(CO)C(OC9OCC(O)C(O)C9O)C(O)C8O)C(O)C7O)[C@@](C)(CO)C6CC[C@@]5(C)[C@]3(C)CC4)C(OC3OC(C)C(O)C(O)C3O)C2O)C(O)C1O (stereo partly drawn)	·	–	·
CC1(C)CC[C@]2(C(=O)O[C@@H]3O[C@H](CO)[C@@H](O)[C@H](O)[C@H]3O)CC[C@]3(C)C(=CCC4[C@@]5(C)CC[C@H](O[C@@H]6O[C@H](CO)[C@@H](O)[C@H](O)[C@H]6O)[C@@](C)(CO)C5CC[C@]43C)[C@@H]2C1 (stereo partly drawn)	–	–	–
CC(C)=CCc1c(O)cc2oc3c(CC=C(C)C)c(O)c(O)c(CC=C(C)C)c3c(=O)c2c1O	·	103	·
C=C(CO)C(=O)O[C@H]1CC(=C)[C@@H]2CC(=O)[C@H](C)[C@@H]2[C@H]2OC(=O)C(=C)[C@@H]21	69	–	–
COc1ccc(NC(=O)C2CCCN(S(=O)(=O)c3ccc4c(c3)oc(=O)n4C)C2)cc1Cl (stereo not drawn)	–	·	·
Cc1ccc(S(=O)(=O)CCSc2sc(C#N)c3c2C(=O)CC(C)(C)C3)cc1	–	66	–
COc1ccc2c(c1)OCC(Cc1ccc(OC)c(OC)c1)C2=O (stereo not drawn)	–	–	–
CC(C)NC(=O)c1ccc2c(c1)N(Cc1ccccc1F)C(=O)c1ccccc1S2(=O)=O	–	·	·
CC(=O)Nc1ccc(Nc2c3c(c(C#N)c4nc5ccccc5n24)CCCC3)cc1	–	·	·
C=C1C(=O)O[C@H]2[C@H]1[C@@H](OC(=O)/C(C)=C\C)C[C@]1(C)O[C@@H]1[C@H]1O[C@H]1C(=C)[C@H]2O	–	–	–
CN(C)/C=N/c1nnc(SCC(=O)c2ccc(F)cc2)s1	–	·	·
COc1ccccc1NC(=O)/C=C\c1ccco1	–	68	–
CC(C)C[C@@H](NC(=O)OCC1c2ccccc2-c2ccccc21)C(=O)O	–	–	–
COc1cc(OC)c2c(c1)ncc1c(C)nn(-c3ccccc3)c12	–	·	·
Cc1csc2sc(-c3ccnc(SCC(=O)c4ccccc4)n3)c(C)c12	–	70	–
C[C@H](CO)N1C[C@H](C)[C@@H](CN(C)S(=O)(=O)c2ccc(F)cc2)Oc2c(NC(=O)NC3CCCCC3)cccc2C1=O	–	–	–
C[C@@H]1CCCCO[C@@H](CN(C)S(C)(=O)=O)[C@@H](C)CN([C@H](C)CO)C(=O)c2cc(NS(=O)(=O)c3ccc(F)cc3)ccc2O1	·	74	–
COc1c(O)cc2oc3cc(O)c(CC=C(C)C)c(O)c3c(=O)c2c1CC=C(C)C	–	–	–
Cc1ccccc1N=Cc1c(O)[nH]c2ccccc12	–	·	·
COC(=O)/C=C/S(=O)(=O)c1ccc(NC(C)=O)cc1	–	94	–
CC1=CC2=NC(=O)/C(=C\c3ccco3)C(=N)N2O1	–	·	·
O=c1oc(Cl)c(Cl)c2ccccc12	55	79	–
COc1ccc(OC)c(NC(=O)COc2ccc3c(=O)c(Oc4ccccc4Br)coc3c2)c1	·	·	95
SMILES	BJeLR viab HTS	Hedgehog inh	MITF inh
C=C(C)C(=O)O[C@H]1[C@H]2C(=C)C(=O)O[C@@H]2C[C@@H](C)[C@@H]2O[C@@H]2C(=O)[C@](C)(O)[C@@H]1OC(C)=O	–	85	–
CC(Sc1nc(-c2ccccc2)cc(C(F)(F)F)n1)C(=O)NCCCn1ccnc1 (stereo not drawn)	–	·	·
Cc1ccc(-c2cn3cccnc3n2)cc1NC(=O)c1ccccc1	–	·	·
CCc1ccc(NC(=O)C2CCN(C(=O)c3ccccc3C)CC2)cc1	–	·	·
C=C[C@@]12COC(=O)C(=C)C1[C@@H](O)[C@H](C(=C)C(=O)OC)[C@@H](OC(=O)C(=C)CO)C2 (stereo partly drawn)	–	–	–
COc1ccc2c(c1)O[C@@H]1COc3cc(OC)c(OC)cc3[C@@H]1C2=O	–	–	110
CCOC(=O)c1sc(SCCS(=O)(=O)c2ccc(Cl)cc2)c2c1CCCC2=O	–	–	–
CC(C)NC(=O)N(C)C[C@H]1OCCCC[C@@H](C)Oc2ccc(NS(=O)(=O)c3cn(C)cn3)cc2C(=O)N([C@H](C)CO)C[C@@H]1C	·	72	–
C[C@@H]1CCCCO[C@@H](CN(C)Cc2ccccc2)[C@@H](C)CN([C@H](C)CO)C(=O)c2cc(NC(=O)Nc3ccc(F)cc3)ccc2O1	·	·	–
Cn1c(SCc2ccc(C(F)(F)F)cc2)nnc1C(F)(F)F	–	·	·
CC(C)NS(=O)(=O)c1ccc(Cl)s1	–	·	·
C[C@H](CO)N1C[C@H](C)[C@H](CN(C)S(=O)(=O)c2ccc(Cl)cc2)Oc2c(NC(=O)NC3CCCCC3)cccc2C1=O	–	122	–
C[C@@H]1CCCCO[C@H](CN(C)C(=O)CCCN(C)C)[C@@H](C)CN([C@H](C)CO)C(=O)c2cc(NC(=O)CCC(F)(F)F)ccc2O1	·	77	–
C=C1C(=O)O[C@@H]2C[C@H](C)[C@@]3(O)C[C@H](O)[C@@](C)(C[C@@H](OC(=O)C(C)C)[C@@H]12)O3	–	–	–
C=C(C)[C@@H]1Cc2c(ccc3c2O[C@H]2COc4cc(OC)c(OC)cc4[C@@]2(O)C3=O)O1	–	–	–
CCC(C)[C@H]1C(=O)O[C@H](C(C)C)C(=O)N(C)[C@@H](C(C)C)C(=O)O[C@H](C(C)C)C(=O)N(C)[C@@H](C(C)C)C(=O)O[C@H](CC(C)C)C(=O)N1C (stereo partly drawn)	79	106	–
O=C(/C=C/c1ccco1)Nc1cccc2cccnc12	–	·	·
CC(=O)Nc1ccc(S(=O)(=O)NC(C)C)cc1	–	·	·
Cc1ccc(S(=O)(=O)Nc2cccc3c2O[C@H](CN(C)CC2CCCCC2)[C@@H](C)CN([C@@H](C)CO)C3=O)cc1	–	–	–
CCOC(=O)Cn1c(=O)oc2cc(S(=O)(=O)N3c4ccccc4CC3C)ccc21 (stereo not drawn)	–	·	·
Cc1csc2sc(-c3ccnc(SCC(=O)NCc4ccccc4)n3)c(C)c12	·	·	–
C[C@@H]1CCCCO[C@@H](CN(C)C(=O)CCC(F)(F)F)[C@@H](C)CN([C@H](C)CO)C(=O)c2cc(NC(=O)CCCN(C)C)ccc2O1	·	–	–
C[C@@H]1CCCCO[C@@H](CN(C)C(=O)Nc2ccc(C(F)(F)F)cc2)[C@@H](C)CN([C@H](C)CO)C(=O)c2cc(NS(=O)(=O)c3ccc(Cl)cc3)ccc2O1	·	119	–
Cc1ccc(S(=O)(=O)Nc2cccc3c2O[C@@H](CN(C)CC2CCCCC2)[C@@H](C)CN([C@H](C)CO)C3=O)cc1	–	88	–
O=C(CCCc1ccccc1)Nc1scc2c(=O)oc3ccccc3c12	–	·	·
SMILES	BJeLR viab HTS	Hedgehog inh	MITF inh
Cc1cccc(CCNC(=O)CSc2c3c(nc4ccc(Cl)cc24)CCCC3)c1	–	·	·
O=C(NCc1ccsc1)c1ccc2c(c1)OCCCO2	–	·	·
COc1ccc(OC)c(NC(=O)COc2ccc3c(C)cc(=O)oc3c2)c1	·	·	–
COc1ccc(C2C(C(=O)NCc3cccnc3)c3ccccc3C(=O)N2c2ccc(OC)cc2)cc1 (stereo not drawn)	–	·	·
CN=C1S/C(=C\c2cccn2-c2ccc(N(C)C)cc2)C(=O)N1C	–	·	·
O=S(=O)(c1ccccc1)c1nnn2c1nc(Cl)c1ccccc12	–	·	·
C[C@@H]1CCCCO[C@@H](CN(C)C(=O)Nc2ccc(C(F)(F)F)cc2)[C@@H](C)CN([C@H](C)CO)C(=O)c2cc(NS(=O)(=O)c3cccs3)ccc2O1	·	83	–
Cc1ccc2nc(NC(=O)C3CC(O)CN3C(=O)Oc3ccccc3)sc2c1 (stereo not drawn)	–	·	·
